Sampled rows, rich in hits. Any-hit rate of the full collection: about 9.9%.
KB-V1 MDR tox = KB-V1 MDR subline cytotoxicity. Potency, µM (series often up to 46.1 µM), actives largely listed as cytotoxic. hit rate 3.4% among 400,000. KB-V1 MDR cells viability, CellTiter-Glo, 72 h; further: potency means the concentration at half of the fitted maximal effect; on the % scale 0 is the no-effect control and ±100 the full control effect; nearly all actives have a fitted effect of over 60% in size
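Cells of the MDR subline KB-V1 are plated, dosed with compound at multiple concentrations, and incubated 72 h at 37 degrees C; CellTiter-Glo is then added and luminescence read after 10 min.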
MCF10A rerep = induces DNA re-replication in MCF 10a normal breast cells; MCF 10A DNA re-replication, Hoechst nuclear intensity, 48 h; Potency, µM (highest dose often 46.1 µM), for the others: top-dose activity, positive = re-replication, usual class: activators; hit rate 2.9% among 350,000; AID 624296; further: potency means the concentration at half of the fitted maximal effect; % of control where 0% means no effect; nearly all actives have a fitted effect of over 50% in size
IL1B secr inh = blocks inflammasome-driven IL-1 beta release; THP-1 LPS/ATP IL-1B secretion, AlphaLISA, 16 h; active compounds read low; hit rate 4.7% among 360,000; activity change, % at 57.5 µM; AID 743279; in the data active means activity change below about -50%; inconclusive means mostly about -30% to -49%; further: on the % scale 0 is the no-effect control and ±100 the full control effect
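THP-1 cells pretreated 1 hr with compounds (up to 57.5 uM final), then stimulated with LPS (250 ng/mL final) plus ATP (1.25 mM final); secreted IL-1B measured by AlphaLISA after 16 hr, decreased signal indicating inhibition.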
SW480 rereplic = DNA re-replication induction in SW480 cells | SW480 DNA re-replication, Hoechst DNA content imaging, 48 h | Potency, µM (doses to about 46.1 µM), for the others: at the top dose re-replication activation, usual class: activators | hit rate 1.8% among 340,000 | AID 624297; further: potency means the concentration at half of the fitted maximal effect; % of control where 0% means no effect; nearly all actives have a fitted effect of over 55% in size
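First, 250 cells per well were seeded. Next, compound or vehicle (23 nL) was pinned in, plates sat 48 hr at 37 C. Finally Hoechst was added for 40 min before fluorescence scanning.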
KB-3-1 cytotox = kills parental KB-3-1 adenocarcinoma cells; KB-3-1 viability, CellTiter-Glo ATP luminescence, 72 h; Potency, µM (series often up to 46.1 µM), hits mostly cytotoxic; hit rate 1.4% among 400,000; AID 1347075; further: potency means the concentration at half of the fitted maximal effect; on the % scale 0 is the no-effect control and ±100 the full control effect; nearly all actives have a fitted effect of over 60% in size
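KB-3-1 cells, DMEM (no phenol red) + 10% FBS; compound by pin transfer, 72 h, 37 °C. Readout: CellTiter-Glo luminescence after 10 min. Data normalized, curve-fitted.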
The depositor's hits bear a star; i = inactive; ? = inconclusive; . = no result shown. Unless noted, the call rests on the fitted dose curve; in most records, active means well fitted curve in the direction sought with a large enough effect; inconclusive means small, poorly fitted or top-dose-only effect, or another doubt; inactive means no such curve, though single readings can be large; an effect the other way counts as inactive or inconclusive.

SMILES | KB-V1 MDR tox | MCF10A rerep | IL1B secr inh | SW480 rereplic | KB-3-1 cytotox
CCCN(CCC)CCNC(=O)c1cc2c(=O)n(C)c3ccccc3c2n1C | i | ? | -63.4* | 1.4% | i
COc1cc(CN2CCc3ccccc3C2)cc([N+](=O)[O-])c1O | i | -2.4% | 10.7 | -4.9% | i
Cc1ccc(C(=O)COC(=O)c2ccco2)cc1C | ? | 1.1% | 0.5 | 2.1% | i
Clc1ccc2nc(N3CCN(c4ccccc4)CC3)sc2c1 | i | -1.4% | 7.8 | -4.4% | i
COc1ccc(-c2ccc([C@H]3[C@@H]4C=CCC[C@@]4(C)C(=O)N3Cc3ccccc3)c(F)c2)cc1 | 7.31µM* | ? | -21.6 | -0.5% | ?
N#Cc1ccccc1S(=O)(=O)N1CCN(C(=O)C2CC(=O)N(c3ccc4c(c3)OCCO4)C2)CC1 (centres undefined) | i | -6.8% | 3.8 | -1.9% | i
Cc1ccc(-n2cc(CN(C)Cc3ncc[nH]3)c(-c3cccc(C)c3)n2)cc1 | ? | ? | -81.4* | -6.1% | i
O=C1C=C(NCc2ccccc2)c2ccccc2C1=O | ? | ? | -101.3* | 18.4µM* | ?
CC(C)C1CC(CCN)(Cc2ccccc2)CCO1 (centres undefined) | ? | ? | -51.8* | ? | ?
COc1ccc(-c2cc(NC=O)c3ncc(-c4cccc(OC)c4)n3c2)cc1 | 7.31µM* | . | 89.2 | . | 6.51µM*
COc1ccc(-c2nnc(-c3cc4c(ccc5ccccc54)oc3=O)o2)cc1 | i | ? | 0.0 | -0.1% | i
CCOc1ccc(-c2cc(C(=O)NCCCN3CCCC3)c3ccccc3n2)cc1 | i | ? | . | 12.6% | i
Cc1ccc(-c2csc(N3CCN(c4cc5c(cc4Cl)nc(-c4ccncc4)n5CCN4CCCCC4)CC3)n2)cc1 | i | -4.3% | -59.1* | ? | i
COc1cc(NS(=O)(=O)c2ccc(NC(=O)C(C)Oc3ccc(Cl)cc3Cl)cc2)nc(OC)n1 (centres undefined) | i | . | . | . | i
O=C(CCl)N1c2ccccc2OCC1c1ccccc1 (centres undefined) | ? | 106.4% | -93.6* | ? | i
Cc1ccccc1CN1CCN(c2ccc(S(=O)(=O)N3CCCC3)cn2)CC1 | 9.2µM* | ? | -1.3 | 4.9% | ?
O=C(CSc1n[nH]c(-c2ccc(Cl)cc2Cl)n1)Nc1ccccn1 | 16.4µM* | 2.0% | 25.5 | -4.6% | i
O=C(Nc1nnc(C2CC2)o1)c1ccc(S(=O)(=O)N2CCCCC2)cc1 | i | 10.0% | -69.1* | 19.7% | ?
O=C(O)/C=C\C(=O)Nc1ccc(N2CCN(c3ccc(Cl)cc3)CC2)cc1 | i | -1.7% | -24.8 | -0.6% | i
O=CNc1cc(-c2ccc(C(=O)NC3CC3)cc2)cn2c(-c3ccc(F)c(Cl)c3)cnc12 | ? | . | 0.0 | . | ?
Cc1noc(C)c1CSc1nc2[nH]ncc2c(=O)n1-c1ccccc1 | ? | 1.26µM* | 17.9 | ? | ?
COc1ccc(-c2nc(Cn3c(=O)cc(-c4ccccc4)c4c(C)nn(C)c43)c(C)o2)cc1OC | i | . | . | . | ?
O=C(Nc1cccc(Cl)c1)OCCOCCOC(=O)Nc1cccc(Cl)c1 | i | 20.6µM* | -4.5 | 2.1% | ?
Cc1ccc(N=C2NC(=O)/C(=C/c3cccn3C)S2)cc1 | ? | ? | 40.6 | 10.3µM* | ?
COc1ccccc1/C=C/C(=O)/C=C/c1ccccc1O | ? | 10.3µM* | -98.3* | ? | ?
SMILES | KB-V1 MDR tox | MCF10A rerep | IL1B secr inh | SW480 rereplic | KB-3-1 cytotox
CCCCc1nc(Cl)c(C#N)c2c1CSC(C)(C)C2 | i | 23.1µM* | 45.5 | ? | i
CC1CCN(S(=O)(=O)c2ccc(C(=O)Nc3nnc(C4CC4)o3)cc2)CC1 | i | ? | 59.9 | 13µM* | ?
O=C(Nc1nc2cc3c(cc2s1)OCCO3)c1ccco1 | 11.6µM* | ? | ? | ? | ?
NC(Cc1ccc(F)cc1)c1csc(Nc2nccc(C(F)(F)F)n2)n1 (centres undefined) | i | . | -59.4* | . | i
O=S(=O)(Nc1ccccc1N1CCOCC1)c1ccc(Cl)cc1 | ? | -3.6% | 53.4 | ? | i
Cc1cc(C)c(CN2CCN(C(=O)Cn3cnc4c(OCc5ccccc5)ncnc43)CC2)c(C)c1 | i | -2.3% | -22.5 | 13.8% | ?
O=C(CCOc1ccccc1)Nc1ccnn1C1CCN(Cc2ccc(O)cc2)CC1 | ? | -0.4% | -16.5 | -5.6% | i

Assay outcomes (PubChem)
